For 15 compounds, Potency results are on record in PubChem BioAssay (NCATS).

Structures are written as SMILES. Records with an inconclusive call do not appear. Entries that show only a call come without a potency. Active and inactive are the calls of the source. Calls come from the whole dose curve; as a rule, active = well fitted inhibition curve with a large enough effect; inconclusive = small, poorly fitted or top-dose-only effect; inactive = no such curve, though single readings can be large or run the other way.

Test [1] addresses Retinal dehydrogenase 2 (Homo sapiens) (UniProt O94788). Briefly: qHTS for Inhibitors of the Aldehyde Dehydrogenase Family (ALDH1A2) Confirmation screens (AID 2061314). Note: nearly all actives have a fitted effect of over 65% in size. Note: potency is the fitted concentration of half-maximal effect. Conditions: ALDH1A2 enzyme inhibition qHTS confirmation; series mostly up to 45.9 µM.
Test [2] deals with Retinaldehyde dehydrogenase 3 (Homo sapiens) (UniProt P47895). Briefly: qHTS for Inhibitors of the Aldehyde Dehydrogenase Family (ALDH1A3) Primary screen (AID 2061315). As to conditions: ALDH inhibition qHTS; series mostly up to 56 µM.
For test [3], the target named is Aldehyde dehydrogenase 1A1 (Homo sapiens) (UniProt P00352). Briefly: qHTS for Inhibitors of the Aldehyde Dehydrogenase Family (ALDH1A1) Confirmatory screens (AID 2061316). Note: potency is the fitted concentration of half-maximal effect; nearly all actives have a fitted effect of over 65% in size. As to conditions: ALDH inhibition qHTS; series mostly up to 47.3 µM.

For `Cn1nnnc1Sc1ncnc2scc(I)c12`, the Potency result in test [1] and in test [2] was “inactive” each time. Besides, the Potency in test [3] is 25.2 µM (active).
In the case of `CC(=O)c1ccc(N2CCN(S(=O)(=O)c3ccc4[nH]c(=O)[nH]c4c3)CC2)cc1`, in test [2], the Potency result is “inactive”.
On to `CCOc1cccc(-c2cc(-c3n[nH]c(=S)n3CC)c3ccccc3n2)c1`, for which the Potency entry in test [2] was “inactive”.
Still for that read-out and setting: to `Fc1ccc(-c2ccc(CNc3nc(-c4ccccc4C(F)(F)F)nc4ccccc34)cc2)cc1` belongs “inactive”; to `O=C(OCC#CCNc1nnc(-c2cccc3ccccc23)o1)c1cccs1`, “inactive”; to `O=c1c(Nc2ccc(Br)c(Br)c2)c(Nc2nnc(-c3ccncc3)s2)c1=O`, “inactive”.
As for `CC(=O)Nc1sc2c(c1-c1nc3ccccc3s1)CCN(C1COC1)C2`, the Potency in test [1] is 14.2 µM (active); in test [3], 4 µM (active). Besides, the Potency entry in test [2] is “inactive”.
As to `CC(O)c1ccc(-c2ccc3ncnc(NCC4CCCO4)c3c2)o1` (centres undefined), in test [2], the Potency entry was “inactive”.
Turning to `O=c1c2ccccc2nc2sc(NCc3ccc([S+](=O)([O-])c4ccccc4)cc3)nn12`, the Potency entry in test [2] is “inactive”.
Turning to `Cc1noc(Nc2sc3c(c2-c2nc4ccccc4s2)CCNC3)n1`, the Potency in test [1] is 25.2 µM (active). Also, the Potency result in test [2] is “inactive”.
Take `COc1cccc(-c2nc(SC)nc3sc(C(=O)NC(C)(C)C)c(N)c23)c1`: the Potency result in test [2] is “inactive”.
With `Cc1ccc(CN(C)c2ncnc3ccc(-c4ccc(CO)o4)cc23)o1`, the Potency in test [1] was 11.3 µM (active); in test [3] it was 2.52 µM (active). Moreover, in test [2], the Potency result is “inactive”.
For `Cc1ccc(N2CCN(S(=O)(=O)c3ccc4c(c3)CC(=O)N4)CC2)cc1`, the Potency result in test [2] was “inactive”.
Turning to `CN1CCN(c2cccc(Nc3nn4c(=O)c5ccc(Br)cc5nc4s3)c2)CC1`, the Potency entry in test [2] is “inactive”.
In the case of `Cc1ccc(-c2nc3ccccc3s2)cc1NC(=O)c1ccc(-c2cccc(Cl)c2)o1`, the Potency was 22.5 µM (active) in test [1] and 8.96 µM (active) in test [3]. Moreover, the Potency result in test [2] is “inactive”.
